Assay results: PubChem BioAssay AID1159580 (chemical genetic matrix, 2015)
“And” between values parts separate entries of the source, which are not always exact repeats. Equal values may be shown once. Screen size: about 5,500 compounds; about 2,000 (36%) were called active. Roughly 18% stayed inconclusive and do not appear here. No stated cut-off is given here; in the data, active means normalized growth mostly below about 0.91 (no sharp cut-off); inconclusive means no clear call, values can overlap the other calls; inactive means mostly above about 0.92. The list shows a part of the results.

Test: chemical genetic growth profiling, strain panel (AID 1159580);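 further: tested at 20 µM; growth read once vehicle control cultures reached saturation at 30 °C; 1 = growth at the plate median or of vehicle wells; lower values mean less growth of the strain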
Settings: S. cerevisiae deletion strains, growth OD

Measured: normalized growth

C[C@]12CCC3c4ccc(O)cc4CCC3C1C[C@@H](O)[C@@H]2O (some centres undefined)
inactive: locus YAL013W, strain DEP1, hits give low values 0.994 | locus YAL021C, strain ccr4, hits give low values 1.01 | locus YAL026C, strain drs2, hits give low values 1 | locus YAL030W, strain snc1, hits give low values 1.02 | locus YBL061C, strain skt5, hits give low values 1.02 | locus YBR009C, strain hhf1, hits give low values 1.02 | locus YBR021W, strain FUR4, hits give low values 1.01 | locus YBR023C, strain chs3, hits give low values 1.03 | locus YBR171W, strain sec66, hits give low values 1.02 | locus YBR229C, strain ROT2, hits give low values 0.962 | locus YBR231C, strain swc5, hits give low values 0.988 | locus YBR279W, strain paf1, hits give low values 1.04 | locus YCL011C, strain gbp2, hits give low values 1.05 | locus YCL016C, strain dcc1, hits give low values 1.05 | locus YCL029C, strain bik1, hits give low values 0.984 | locus YCL061C, strain MRC1, hits give low values 1.03 | locus YCL069W, strain vba3, hits give low values 1.01 | locus YCR088W, strain abp1, hits give low values 1.01 | locus YDL005C, strain med2, hits give low values 1.02 | locus YDL035C, strain GPR1, hits give low values 0.969 | locus YDL040C, strain nat1, hits give low values 1.01 | locus YDL074C, strain BRE1, hits give low values 0.951 | locus YDL101C, strain DUN1, hits give low values 0.997 | locus YDL185W, strain tfp1, hits give low values 0.974 | locus YDL192W, strain arf1, hits give low values 0.985 | locus YDR001C, strain nth1, hits give low values 1.01 | locus YDR069C, strain doa4, hits give low values 1 | locus YDR101C, strain arx1, hits give low values 0.945 | locus YDR137W, strain rgp1, hits give low values 1.06 | locus YDR150W, strain NUM1, hits give low values 0.989 | locus YDR159W, strain sac3, hits give low values 0.979 | locus YDR162C, strain NBP2, hits give low values 0.968 | locus YDR195W, strain ref2 0.999 | locus YDR297W, strain sur2, hits give low values 1.03 | locus YDR318W, strain mcm21, hits give low values 1 | locus YDR334W, strain swr1, hits give low values 1.02 | locus YDR335W, strain msn5, hits give low values 1.02 | locus YDR388W, hits give low values 0.982 | locus YDR392W, strain spt3, hits give low values 1.01 | locus YDR502C, strain sam2, hits give low values 0.993 | locus YEL003W, strain gim4, hits give low values 0.994 | locus YEL037C, strain rad23, hits give low values 1.01 | locus YEL061C, strain CIN8 (second series), hits give low values 1.01 | locus YEL061C, strain CIN8, hits give low values 0.997 | locus YER015W, strain faa2, hits give low values 1.02 | locus YER016W, strain bim1, hits give low values 1 | locus YER110C, hits give low values 0.983 | locus YER111C, strain swi4, hits give low values 1.03 | locus YER155C, strain BEM2 (second series), hits give low values 1.02 | locus YER155C, strain BEM2, hits give low values 0.993 | locus YER167W, strain BCK2, hits give low values 1 | locus YFR010W, strain ubp6, hits give low values 1.01 | locus YGL078C, strain dbp3, hits give low values 0.995 | locus YGL086W, strain mad1, hits give low values 0.971 | locus YGL167C, strain pmr1, hits give low values 1.03 | locus YGL173C, strain kem1, hits give low values 1.01 | locus YGL227W, strain vid30, hits give low values 1.02 | locus YGL240W, strain doc1, hits give low values 1.03 | locus YGL248W, strain PDE1, hits give low values 0.988 | locus YGL253W, strain hxk2, hits give low values 1 | locus YGR135W, strain pre9, hits give low values 1.07 | locus YGR252W, strain gcn5, hits give low values 1.07 | locus YHR013C, strain ard1, hits give low values 1.05 | locus YHR027C, strain rpn1, hits give low values 1.02 | locus YHR030C, strain SLT2, hits give low values 0.993 and 1.01 | locus YHR079C, strain IRE1 (second series), hits give low values 0.987 | locus YHR079C, strain IRE1, hits give low values 0.992 | locus YHR094C, strain hxt1, hits give low values 0.984 | locus YHR129C, strain ARP1, hits give low values 0.994 | locus YHR142W, strain chs7, hits give low values 1.02 | locus YHR200W, strain rpn10, hits give low values 1 | locus YIL066C, strain RNR3, hits give low values 0.977 | locus YIL073C, strain SPO22, hits give low values 0.991 | locus YIL125W, strain kgd1, hits give low values 0.985 | locus YIR030C, strain dcg1, hits give low values 0.994 | locus YJL092W, strain hpr5, hits give low values 1.02 | locus YJL095W, strain BCK1 (second series), hits give low values 1.02 | locus YJL095W, strain BCK1, hits give low values 1 and 0.994 | locus YJL115W, strain asf1, hits give low values 1.02 | locus YJL129C, strain trk1, hits give low values 1.03 | locus YJL134W, strain LCB3, hits give low values 0.989 | locus YJL154C, strain vps35, hits give low values 1.01 | locus YJL164C, strain tpk1, hits give low values 1.01 | locus YJL166W, strain qcr8, hits give low values 1.05 | locus YJL168C, strain set2, hits give low values 1.01 | locus YJL187C, strain SWE1 (second series), hits give low values 0.996 | locus YJL187C, strain SWE1, hits give low values 1.04 | locus YJR043C, strain POL32, hits give low values 0.976 | locus YJR066W, strain TOR1, hits give low values 0.97 | locus YJR075W, strain HOC1, hits give low values 0.992 | locus YKL009W, strain mrt4, hits give low values 0.973 | locus YKL068W, hits give low values 0.986 | locus YKL085W, strain MDH1 (second series), hits give low values 1.01 | locus YKL085W, strain MDH1, hits give low values 1.01 | locus YKL160W, strain elf1, hits give low values 1.05 | locus YKR001C, strain vps1, hits give low values 0.972 | locus YKR026C, strain gcn3, hits give low values 1.02 | locus YKR091W, strain srl3, hits give low values 1.02 | locus YLL001W, strain dnm1, hits give low values 1.05 | locus YLL026W, hits give low values 1.02 | locus YLL041C, strain sdh2, hits give low values 1.01 | locus YLR027C, strain aat2, hits give low values 1.01 | locus YLR039C, strain RIC1, hits give low values 1.03 | locus YLR058C, strain SHM2, hits give low values 0.977 | locus YLR102C, strain apc9, hits give low values 0.996 | locus YLR113W, strain HOG1, hits give low values 0.97 | locus YLR221C, strain rsa3, hits give low values 1.05 | locus YLR258W, strain gsy2, hits give low values 1.01 | locus YLR262C, strain YPT6 (second series), hits give low values 1.04 | locus YLR262C, strain YPT6, hits give low values 0.925 | locus YLR268W, strain sec22, hits give low values 0.987 | locus YLR320W, strain mms22, hits give low values 1.07 | locus YLR330W, strain CHS5, hits give low values 0.984 | locus YLR342W, strain FKS1 (second series), hits give low values 0.999 | locus YLR342W, strain FKS1, hits give low values 1.02 | locus YLR357W, strain rsc2, hits give low values 1.03 | locus YLR370C, strain arc18, hits give low values 1.02 | locus YLR371W, strain rom2, hits give low values 1.01 | locus YLR384C, strain iki3, hits give low values 1.02 | locus YLR418C, strain cdc73, hits give low values 1.02 | locus YML016C, strain PPZ1, hits give low values 0.989 | locus YML032C, strain rad52, hits give low values 0.967 | locus YML120C, strain ndi1, hits give low values 1.04 | locus YML124C, strain tub3, hits give low values 0.996 | locus YMR058W, strain fet3, hits give low values 1.01 | locus YMR078C, strain ctf18, hits give low values 0.991 | locus YMR125W, strain sto1, hits give low values 1.02 | locus YMR129W, hits give low values 1 | locus YMR205C, strain PFK2, hits give low values 1.04 | locus YMR223W, strain ubp8, hits give low values 1.02 | locus YMR231W, strain pep5, hits give low values 1.02 | locus YMR307W, strain GAS1, hits give low values 0.954 | locus YNL067W, strain RPL9B, hits give low values 0.994 | locus YNL071W, strain lat1, hits give low values 1.02 | locus YNL153C, strain GIM3, hits give low values 0.976 | locus YNL183C, strain NPR1, hits give low values 0.962 | locus YNL209W, strain ssb2, hits give low values 1.03 | locus YNL233W, strain BNI4, hits give low values 0.987 | locus YNL248C, strain rpa49, hits give low values 1.05 | locus YNL250W, strain rad50, hits give low values 0.987 | locus YNL271C, strain bni1, hits give low values 0.991 | locus YNL298W, strain CLA4, hits give low values 0.99 | locus YNL307C, strain MCK1, hits give low values 0.999 | locus YNL322C, strain KRE1 (second series), hits give low values 1.05 | locus YNR049C, strain mso1, hits give low values 1.02 | locus YNR052C, strain pop2, hits give low values 0.982 | locus YOL012C, strain htz1 1.25 | locus YOL147C, strain pex11, hits give low values 0.993 | locus YOR001W, strain rrp6, hits give low values 0.998 | locus YOR061W, strain CKA2, hits give low values 0.973 | locus YOR069W, strain VPS5, hits give low values 0.997 | locus YOR070C, strain gyp1, hits give low values 1.02 | locus YOR080W, strain dia2, hits give low values 1.02 | locus YOR083W, strain WHI5, hits give low values 1.06 | locus YOR106W, strain vam3, hits give low values 1.03 | locus YOR136W, strain idh2, hits give low values 0.987 | locus YOR144C, strain elg1, hits give low values 0.993 | locus YOR184W, strain ser1, hits give low values 1 | locus YOR231W, strain MKK1, hits give low values 0.972 | locus YOR265W, strain rbl2, hits give low values 1.02 | locus YOR270C, strain vph1, hits give low values 1.04 | locus YOR290C, strain snf2, hits give low values 0.975 | locus YOR316C, strain cot1, hits give low values 0.985 | locus YPL051W, strain arl3, hits give low values 1.02 | locus YPL078C, strain atp4, hits give low values 1.05 | locus YPL106C, strain sse1, hits give low values 1.06 | locus YPL240C, strain hsp82, hits give low values 1.03 | locus YPL241C, strain CIN2, hits give low values 0.989 | locus YPL256C, strain CLN2, hits give low values 1 | locus YPR119W, strain clb2, hits give low values 0.989 | locus YPR141C, strain kar3, hits give low values 0.989 | locus YPR163C, strain tif3, hits give low values 0.996 | locus YPR167C, strain met16, hits give low values 0.999 | strain wtn01, hits give low values 1.01
